{"source": "PubChem BioAssay AID1578", "about": "(Sanford-Burnham Center for Chemical Genomics, 2009)", "note": "Screen size: about 290,000 compounds; about 3,000 (1%) were called active. The sample as a whole holds a higher share of actives than the screen did. Unmarked numbers belong to inactive results. Rule as the data show it: active = inhibition mostly above about 36% (no sharp cut-off); inactive = mostly below about 34%."}
{"test": "NOD1 signaling inhibitors, primary screen, cell-based, luminescence, uHTS (AID 1578);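 also: HEK-293T reporter cells stimulated with the NOD1 agonist gamma-tri-DAP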", "settings": "NOD1-driven NF-kB luciferase reporter cells, at 4 µM, stronger effect = higher value"}
{"compound": "COc1ccc(C(=O)NCc2nnc(SCC(=O)N3CCCC3)o2)cc1", "inhibition": "-25.5%"}
{"compound": "CCOc1cccc(/C=N/NC(=S)Nc2ccccc2[N+](=O)[O-])c1O", "inhibition": "34.3%"}
{"compound": "O=C(O)COc1ccc(Br)cc1C(c1c(C(=O)O)[nH]c2ccccc12)c1c(C(=O)O)[nH]c2ccccc12", "inhibition": "-18.7%"}
{"compound": "O=C(O)Cc1cc(I)c(Oc2ccc(O)c(I)c2)c(I)c1", "inhibition": "-16.4%"}
{"compound": "Cc1cc(S(=O)(=O)Nc2ccc(C(=O)NCC(C)(C)N3CCOCC3)cc2)ccc1F", "inhibition": "-4.6%"}
{"compound": "Cc1cccc(N=c2oc3cc(O)ccc3cc2C(N)=O)c1", "inhibition": "44.6%"}
{"compound": "Nc1ccc(C(=O)n2c3ccccc3c3ccccc32)cc1", "inhibition": "75.2% (active)"}
{"compound": "O=C(N/N=C/c1coc2ccc(Cl)cc2c1=O)c1cc(O)cc(O)c1", "inhibition": "31.6%"}
{"compound": "Cc1ccc(C(=O)N2CCCC(N3CCN(c4cccc(C(F)(F)F)c4)CC3)C2)s1", "note": "(centres undefined)", "inhibition": "-29.8%"}
{"compound": "CC(C)NC(=O)CSc1nc(N)c(-c2ccccc2)c(=O)[nH]1", "inhibition": "7.6%"}
{"compound": "COCC(=O)N(Cc1cc2cc(OC)ccc2[nH]c1=O)c1ccc(C)cc1", "inhibition": "-12.1%"}
{"compound": "CCn1cc(C(=O)NCc2ccc3c(c2)OCO3)c(=O)c2cc(F)c(N3CCN(C(=O)c4ccco4)CC3)cc21", "inhibition": "82.7% (active)"}
{"compound": "S=C(Nc1ccc(Nc2ccccc2)cc1)Nc1ccccn1", "inhibition": "74.1% (active)"}
{"compound": "CCC(c1nnc(SCC(=O)NC23CC4CC(CC(C4)C2)C3)o1)N(C)C", "note": "(centres undefined)", "inhibition": "-5.8%"}
{"compound": "CC1CCc2nc(NC(=O)Cc3cccs3)sc2C1", "note": "(centres undefined)", "inhibition": "-17.9%"}
{"compound": "CCCO/N=C1/C(=O)N(c2ccccc2)c2ccccc21", "inhibition": "6.1%"}
{"compound": "O=C(N/N=C/c1cccc(F)c1)c1ccc(Cl)cc1", "inhibition": "-50.5%"}
{"compound": "CCOC(=O)N1CCC(NC(=O)c2ccc3c(c2)N=C(CC)c2ccccc2S3)CC1", "inhibition": "20.2%"}
{"compound": "Cc1ccc(S(=O)(=O)N2c3ccccc3OCC2c2ccccc2)cc1", "note": "(centres undefined)", "inhibition": "-19.1%"}
{"compound": "Cc1c(CCOC(=O)c2cc([N+](=O)[O-])cc([N+](=O)[O-])c2)sc[n+]1CC(=O)c1ccccc1", "inhibition": "-27.6%"}
{"compound": "COc1cccc(OC)c1Nc1nc(C)nc2c1nnn2Cc1ccccc1Cl", "inhibition": "-33.1%"}
{"compound": "Cn1c(=O)c2c(nc(SCc3ccccc3F)n2C)n(C)c1=O", "inhibition": "24%"}
{"compound": "Cc1cccc(C)c1OCCN1C(=O)NC(C)(c2ccccc2)C1=O", "note": "(centres undefined)", "inhibition": "-8.3%"}
{"compound": "Cc1nc2sc(-c3ccccc3)cc2c(=O)n1N", "inhibition": "29.8% (active)"}
{"compound": "COc1cccc2c1OC1(C)CC2NC(=O)N1c1cccc(C(=O)N2CCN(c3ccccn3)CC2)c1", "note": "(centres undefined)", "inhibition": "-17.8%"}
{"compound": "Cc1ccc(NC(=O)Nc2nnc(CSCCOc3ccc(Cl)cc3)s2)cc1", "inhibition": "-1.1%"}
{"compound": "N#CCSc1n[nH]c2nc3c(c(=O)n12)C1(CCCCC1)Cc1ccccc1-3", "inhibition": "48% (active)"}
{"compound": "COCCCNC(=O)CNC(=O)c1cn(-c2ccccc2OC)c(=O)c2ccccc12", "inhibition": "-30.6%"}
{"compound": "Cc1nn2c3ccccc3n(CC(=O)c3cccs3)c2nc1=O", "inhibition": "19.3%"}
{"compound": "Cc1ccc(S(=O)(=O)c2nc(-c3ccccc3F)oc2N2CC(C)OC(C)C2)cc1", "note": "(centres undefined)", "inhibition": "-20%"}
{"compound": "O=C(O)c1cccc(NC(=S)NCc2ccccc2)c1", "inhibition": "-23.1%"}
{"compound": "Clc1ccc(CNC2CCCC2)cc1", "inhibition": "9.1%"}
{"compound": "COCCCNC(=O)CCN1C(=O)COc2ccccc21", "inhibition": "9.8%"}
{"compound": "O=C(CSc1nc2ccccc2s1)c1ccc(O)cc1O", "inhibition": "0.6%"}
{"compound": "CCCCOc1ccc(CSc2nc(C)[nH]c2[N+](=O)[O-])cc1[N+](=O)[O-]", "inhibition": "39.8% (active)"}
{"compound": "Cc1ccc2cc(NC(=O)CC(CC(=O)O)c3ccccc3)ccc2n1", "note": "(centres undefined)", "inhibition": "-10.4%"}
{"compound": "O=C(Nc1nnc(-c2ccccc2)o1)C1CCCCC1", "inhibition": "-11.8%"}
{"compound": "CCOc1ccc(OCc2cccc(C(=O)N3CCCC3)c2)cc1", "inhibition": "-38%"}
{"compound": "Cc1cccc(C)c1NC(=O)CCCN1C(=O)C(c2ccccc2)Oc2cccnc21", "note": "(centres undefined)", "inhibition": "-12.2%"}
{"compound": "O=C(O)c1cccc(NC(=O)c2cccc(S(=O)(=O)N3CCc4ccccc43)c2)c1", "inhibition": "29.9%"}
{"compound": "Cc1ccc(NC(=O)CCOc2ccccc2)cc1", "inhibition": "-12.7%"}
{"compound": "O=C(O)Cc1sc(-c2ccccc2Cl)nc1-c1ccccc1", "inhibition": "44% (active)"}
{"compound": "CC(C)(C)OC(=O)N/N=C/c1cccn1-c1ccc([N+](=O)[O-])cc1", "inhibition": "-6.6%"}
{"compound": "Cc1nnc(Nc2ccc(Cl)cc2)n(N)c1=O", "inhibition": "-7%"}
{"compound": "NC(=O)c1cc2cc(Cl)ccc2oc1=Nc1cccc(C(F)(F)F)c1", "inhibition": "-9.4%"}
{"compound": "CC1CC(C)CN(S(=O)(=O)c2ccc(Oc3ccc([N+](=O)[O-])cc3)cc2)C1", "note": "(centres undefined)", "inhibition": "36.9%"}
{"compound": "Cc1cc([N+](=O)[O-])nn1CCCC(=O)Nc1ccc(Cl)cc1Cl", "inhibition": "-21%"}
{"compound": "O=C(Nc1ccc(Cl)cc1)Nc1cccc(C(=O)O)c1", "inhibition": "67.9% (active)"}
{"compound": "COc1ccc(C=O)cc1Cn1ccnc1C", "inhibition": "62.6% (active)"}
{"compound": "CCS(=O)(=O)c1ccc(N=Nc2ccc(O)c3ncccc23)c(OC)c1", "inhibition": "-30%"}
{"compound": "Cc1c(NC(=O)c2ccc(N(Cc3ccccc3)S(C)(=O)=O)cc2)c(=O)n(-c2ccccc2)n1C", "inhibition": "-26.8%"}
{"compound": "COc1cccc(-c2nc(C(=O)NCC3CCCO3)cc3c2[nH]c2ccccc23)c1", "note": "(centres undefined)", "inhibition": "51.4%"}
{"compound": "COc1cccc(C(=O)Nc2ccc(Cl)c(C(F)(F)F)c2)c1", "inhibition": "-30.7%"}
{"compound": "Cc1cc(C)c(/C=C(\\C#N)C(N)=S)c(C)c1", "inhibition": "106% (active)"}
{"compound": "O=C(CSc1nnc(Cn2nnc3ccccc32)o1)N(Cc1ccc(Cl)cc1)c1ccccc1", "inhibition": "48.7% (active)"}
{"compound": "O=C(c1ccccc1)c1cncc(Br)c1", "inhibition": "-4.9%"}
{"compound": "O=C1CC(N2CCC(c3nc4ccccc4[nH]3)CC2)C(=O)N1Cc1ccccc1", "note": "(centres undefined)", "inhibition": "-24.3%"}
{"compound": "Cc1cccc(Nc2nc(N)nc(CN3CCC(C)CC3)n2)c1C", "inhibition": "-38.2%"}
{"compound": "O=c1[nH]c2ccc(NC(=S)NC3CCCCC3)cc2[nH]1", "inhibition": "0.4%"}
{"compound": "COc1ccc(OCc2cc(C(=O)N3CCCCCCC3)no2)c(Cl)c1", "inhibition": "-23.7%"}
{"compound": "O=C1N2c3ccccc3CCc3cccc(c32)C1(O)C(F)(F)F", "note": "(centres undefined)", "inhibition": "-26.6%"}
{"compound": "CCc1c(C)nc2ncnn2c1NCCc1ccc(OC)cc1", "inhibition": "53.3%"}
{"compound": "CCOc1ccc(C(=O)COC(=O)CC)cc1", "inhibition": "-16%"}
{"compound": "O=C(O)/C=C/c1ccc(-n2ccnc2)cc1", "inhibition": "1.1%"}
{"compound": "COc1ccc(OCC(=O)N2CCc3ccccc3C2)cc1", "inhibition": "-21.2%"}
{"compound": "CN(c1ccccc1)c1ccc(/C=C(\\C#N)c2nnc3n2CCCCC3)cc1[N+](=O)[O-]", "inhibition": "78.8% (active)"}
{"compound": "CC(=O)Nc1cccc(Cl)c1C(=O)O", "inhibition": "-21.4%"}
{"compound": "O=[N+]([O-])c1ccc(NCc2ccc3c(c2)OCO3)cc1", "inhibition": "88.5% (active)"}
{"compound": "CCNC(=S)N(CCc1c(C)[nH]c2ccc(Cl)cc12)Cc1cccnc1", "inhibition": "11.3%"}
{"compound": "O=C(/C=C/c1ccc(F)cc1)NC(=S)Nc1ccccc1C(=O)NC1CCCCC1", "inhibition": "12.3%"}
{"compound": "O=C(c1cc(COc2ccc3ncccc3c2)on1)N1CCC(O)CC1", "inhibition": "0.3%"}
{"compound": "CCCC(=O)NC(C)c1nc2ccccc2n1C", "note": "(centres undefined)", "inhibition": "36.2% (active)"}
{"compound": "Cc1ccc(S(=O)(=O)c2c(C)cc(C)[nH]c2=O)cc1", "inhibition": "-7.8%"}
{"compound": "CCOc1ccc(N(CC)C(=O)Cc2c(C(=O)O)n(C)c3ccccc23)cc1", "inhibition": "-11.1%"}
{"compound": "COc1ccc(CCNC(=O)C/C(C)=N/NC(=O)COc2ccc(C)cc2Br)cc1OC", "inhibition": "39.1%"}
{"compound": "O=C(NCCc1ccccc1)c1cc2ncc(Br)cn2n1", "inhibition": "-28.5%"}
{"compound": "Cc1ccc(NC(=O)CN(C)C(=O)Cc2c(Cl)cccc2Cl)cc1", "inhibition": "-9.1%"}
{"compound": "NC(=O)CC(NC(=O)Cc1ccc(Cl)cc1)c1ccc(NC2CCCCC2)c([N+](=O)[O-])c1", "note": "(centres undefined)", "inhibition": "-4.6%"}
{"compound": "O=C(NCC(=O)N(c1ccc(Cl)cc1)C(C(=O)NC1CCCC1)c1ccncc1)c1ccco1", "note": "(centres undefined)", "inhibition": "-13.1%"}
{"compound": "Cc1cc(N2CCC(C(N)=O)CC2)nc(-c2ccccc2)n1", "inhibition": "2%"}
{"compound": "Cc1ccc(Nc2nc(N)nc(CSc3nccn3C)n2)c(C)c1", "inhibition": "-29.9%"}
{"compound": "Cn1c(Cl)cnc1C1CC(=O)c2cc(Cl)ccc2O1", "note": "(centres undefined)", "inhibition": "76.3% (active)"}
{"compound": "CC1=Nc2cc(C(=O)NCC3CCCO3)ccc2Sc2ccc(Br)cc21", "note": "(centres undefined)", "inhibition": "8.4%"}
{"compound": "CCc1ccnc(NC(=O)NS(=O)(=O)c2ccc(C)cc2)c1", "inhibition": "-11.9%"}
{"compound": "Cc1c(C(=O)NCCSCc2cccc(C(F)(F)F)c2)cnn1-c1ccc(F)cc1", "inhibition": "-3.5%"}
{"compound": "CCN(CC)S(=O)(=O)c1cc(NC(=O)CCCOc2ccc(C(C)=O)cc2)ccc1C", "inhibition": "6.3%"}
{"compound": "CCC1Oc2ccc(C)cc2N(CC(=O)N(Cc2ccncc2)Cc2ccco2)C1=O", "note": "(centres undefined)", "inhibition": "-36.7%"}
{"compound": "CCCC(=O)NC(=S)Nc1cccc(NC(=O)c2ccccc2Cl)c1", "inhibition": "-18.6%"}
{"compound": "O=S(=O)(Nc1nc2ccccc2nc1Nc1cccc(S(=O)(=O)N2CCCCC2)c1)c1ccccc1", "inhibition": "98.4% (active)"}
{"compound": "CCCCN(C)C(=O)Cn1nc(-c2ccc(Cl)cc2)ccc1=O", "inhibition": "-9.3%"}
{"compound": "CCn1ncc(Br)c1C(=O)NC1CCCCCCC1", "inhibition": "-9%"}
{"compound": "CS(=O)(=O)Nc1ccc(C(=O)NCCC2=CCCCC2)cc1", "inhibition": "-9.5%"}
{"compound": "CCc1ccc(OCC(=O)NNC(=O)c2nn(CC)c(=O)c3ccccc23)cc1", "inhibition": "-23.6%"}
{"compound": "CC1=NNC(=O)/C1=C\\c1cn(-c2ccccc2)nc1-c1ccc(F)cc1", "inhibition": "-39.1%"}
